{"source": "the supplement of paper PMC8728848", "test_in_all_cases": "glycan array binding signal (z-score within array); higher = stronger binding", "conditions_in_all_cases": "glycan notation: IUPAC condensed, linker removed", "key": {"[1]": {"molecular_target": "Fuc(a1-2)Gal(b1-3)[Fuc(a1-4)]GlcNAc(b1-2)Man(a1-3)[Fuc(a1-2)Gal(b1-3)[Fuc(a1-4)]GlcNAc(b1-2)Man(a1-3)]Man(b1-4)GlcNAc(b1-4)GlcNAc", "how_it_was_run": "(§1)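 Glycan array data came from 3228 arrays in the Consortium for Functional Glycomics database, and only arrays with an available protein sequence were kept. Glycan names were put into IUPAC-condensed notation, and columns mapping to the same glycan were averaged. The binding signal is a within-array Z-score, averaged across arrays of one protein sequence run at different concentrations or buffers and across linkers. A negative Z-score can be read as non-binding.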"}, "[2]": {"molecular_target": "Fuc(a1-2)[Gal(a1-3)]Gal(b1-4)GlcNAc(b1-3)GalNAc", "how_it_was_run": "as §1"}, "[3]": {"molecular_target": "Fuc(a1-2)[Gal(a1-3)]Gal(b1-4)GlcNAc(b1-6)GalNAc", "how_it_was_run": "as §1"}, "[4]": {"molecular_target": "Fuc(a1-2)[Gal(a1-4)]Gal(b1-4)GlcNAc", "how_it_was_run": "as §1"}, "[5]": {"molecular_target": "Fuc(a1-2)[GalNAc(a1-3)]Gal(b1-3)GlcNAc(b1-2)Man(a1-3)[Fuc(a1-2)[GalNAc(a1-3)]Gal(b1-3)GlcNAc(b1-2)Man(a1-6)]Man(b1-4)GlcNAc(b1-4)[Fuc(a1-6)]GlcNAc", "how_it_was_run": "as §1"}, "[6]": {"molecular_target": "Fuc(a1-2)[GalNAc(a1-3)]Gal(b1-4)[Fuc(a1-3)]GlcNAc(b1-3)GalNAc", "how_it_was_run": "as §1"}, "[7]": {"molecular_target": "Fuc(a1-3)[Gal(b1-4)]GlcNAc(b1-3)Gal(b1-3)[Fuc(a1-4)]GlcNAc", "how_it_was_run": "as §1"}, "[8]": {"molecular_target": "Fuc(a1-3)[Gal(b1-4)]GlcNAc(b1-3)Gal(b1-4)[Fuc(a1-3)]GlcNAc(b1-3)Gal(b1-4)[Fuc(a1-3)]GlcNAc", "how_it_was_run": "as §1"}, "[9]": {"molecular_target": "Fuc(a1-3)[Gal3S(b1-4)]GlcNAc6S", "how_it_was_run": "as §1"}, "[10]": {"molecular_target": "Fuc(a1-4)GlcNAc", "how_it_was_run": "as §1"}, "[11]": {"molecular_target": "Gal(a1-3)Gal(b1-4)GlcNAc", "how_it_was_run": "as §1"}, "[12]": {"molecular_target": "Gal(a1-4)Gal(b1-3)GlcNAc(b1-2)Man(a1-3)[Gal(a1-4)Gal(b1-3)GlcNAc(b1-2)Man(a1-6)]Man(b1-4)GlcNAc(b1-4)GlcNAc", "how_it_was_run": "as §1"}, "[13]": {"molecular_target": "Gal(b1-3)Gal(b1-4)GlcNAc", "how_it_was_run": "as §1"}, "[14]": {"molecular_target": "Gal(b1-3)GalNAc(b1-3)Gal", "how_it_was_run": "as §1"}, "[15]": {"molecular_target": "Gal(b1-3)GalNAc(b1-4)Gal(b1-4)Glc", "how_it_was_run": "as §1"}, "[16]": {"molecular_target": "Gal(b1-3)GlcNAc(b1-3)Gal(b1-4)Glc", "how_it_was_run": "as §1"}, "[17]": {"molecular_target": "Gal(b1-3)GlcNAc(b1-3)Gal(b1-4)GlcNAc", "how_it_was_run": "as §1"}, "[18]": {"molecular_target": "Gal(b1-3)GlcNAc(b1-3)Gal(b1-4)GlcNAc(b1-2)Man(a1-3)[Gal(b1-3)GlcNAc(b1-3)Gal(b1-4)GlcNAc(b1-2)Man(a1-6)]Man(b1-4)GlcNAc(b1-4)GlcNAc", "how_it_was_run": "as §1"}, "[19]": {"molecular_target": "Gal(b1-3)GlcNAc(b1-3)Gal(b1-4)GlcNAc(b1-2)[Gal(b1-3)GlcNAc(b1-3)Gal(b1-4)GlcNAc(b1-6)]Man(a1-6)[Gal(b1-3)GlcNAc(b1-3)Gal(b1-4)GlcNAc(b1-2)Man(a1-3)]Man(b1-4)GlcNAc(b1-4)[Fuc(a1-6)]GlcNAc", "how_it_was_run": "as §1"}, "[20]": {"molecular_target": "Gal(b1-3)GlcNAc(b1-3)Gal(b1-4)GlcNAc(b1-3)Gal(b1-4)GlcNAc(b1-2)[Gal(b1-3)GlcNAc(b1-3)Gal(b1-4)GlcNAc(b1-3)Gal(b1-4)GlcNAc(b1-6)]Man(a1-6)[Gal(b1-3)GlcNAc(b1-3)Gal(b1-4)GlcNAc(b1-3)Gal(b1-4)GlcNAc(b1-2)Man(a1-3)]Man(b1-4)GlcNAc(b1-4)[Fuc(a1-6)]GlcNAc", "how_it_was_run": "as §1"}, "[21]": {"molecular_target": "Gal(b1-3)GlcNAc(b1-3)Gal(b1-4)GlcNAc(b1-6)[Gal(b1-3)GlcNAc(b1-3)]Gal(b1-4)Glc", "how_it_was_run": "as §1"}, "[22]": {"molecular_target": "Gal(b1-3)GlcNAc6S", "how_it_was_run": "as §1"}, "[23]": {"molecular_target": "Gal(b1-3)[Fuc(a1-4)]GlcNAc(b1-3)Gal(b1-3)[Fuc(a1-4)]GlcNAc", "how_it_was_run": "as §1"}, "[24]": {"molecular_target": "Gal(b1-3)[Neu5Ac(a2-6)]GlcNAc(b1-4)Gal(b1-4)Glc", "how_it_was_run": "as §1"}, "[25]": {"molecular_target": "Gal(b1-4)GlcNAc(b1-2)Man(a1-3)[Man(a1-6)]Man(b1-4)GlcNAc(b1-4)GlcNAc", "how_it_was_run": "as §1"}, "[26]": {"molecular_target": "Gal(b1-4)GlcNAc(b1-2)[Gal(b1-4)GlcNAc(b1-4)]Man(a1-3)[Gal(b1-4)GlcNAc(b1-2)[Gal(b1-4)GlcNAc(b1-6)]Man(a1-6)]Man(b1-4)GlcNAc(b1-4)GlcNAc", "how_it_was_run": "as §1"}, "[27]": {"molecular_target": "Gal3S(b1-4)GlcNAc", "how_it_was_run": "as §1"}, "[28]": {"molecular_target": "Gal6S(b1-3)GlcNAc6S", "how_it_was_run": "as §1"}, "[29]": {"molecular_target": "GalNAc(a1-3)GalNAc", "how_it_was_run": "as §1"}, "[30]": {"molecular_target": "GalNAc(a1-3)GalNAc(b1-3)Gal(a1-4)Gal(b1-4)GlcNAc", "how_it_was_run": "as §1"}, "[31]": {"molecular_target": "Neu5Gc(a2-6)Gal(b1-4)GlcNAc", "how_it_was_run": "as §1"}}, "note": "Many of the other results were omitted from the sample, so the strongest signals are more common in it than they were.", "data": [{"binder": "B160 (Bifidobacterium sp) (protein) MVSHNKRIVAALAAVAAMGIGLAGCGGSDTAGDTKSGSDGGVVNITYMHRLPDSEGMTLVNDIVAKWNKEHPNIQVKATKFDGNAADMIKKLETDVKAGNAPDLAQVGYAEVPEVFTKGLLQDVTDEAAKYKDDFASGPFALMQVDGKTYGLPQDTGPLTYFYNAAEFEKLGITVPKTADELIETAKKTAAQGKYIMTFTPDEAMMMMSGQAGASGPWYKVDGNSWVVNTQTKGSKAVADVYQQLIDNKAALTNPRWDASFDNSIQSGQLIGTVAAAWEAPLFIDSAGGTGAGEWKVTQLGDWFGNGTKTGANGGSGVAVLKGSKHPAEAMEFLDWFNTQVDDLVSQGLVVAATTADAKTPQKWSDYFSGQDVMAEFKTANDNMGDFTYMPGFSAVGAAMKQTAAKAADGSAKVSDVFDTAQKTSVDTLKNLGLSVKE", "values": [{"measurement": "glycan array binding signal (z-score)", "setting": "[1]", "result": -0.134}, {"measurement": "glycan array binding signal (z-score)", "setting": "[2]", "result": -0.168}, {"measurement": "glycan array binding signal (z-score)", "setting": "[3]", "result": -0.163}, {"measurement": "glycan array binding signal (z-score)", "setting": "[4]", "result": -0.15}, {"measurement": "glycan array binding signal (z-score)", "setting": "[5]", "result": -0.126}, {"measurement": "glycan array binding signal (z-score)", "setting": "[6]", "result": -0.135}, {"measurement": "glycan array binding signal (z-score)", "setting": "[7]", "result": -0.164}, {"measurement": "glycan array binding signal (z-score)", "setting": "[8]", "result": -0.14}, {"measurement": "glycan array binding signal (z-score)", "setting": "[9]", "result": -0.145}, {"measurement": "glycan array binding signal (z-score)", "setting": "[10]", "result": -0.176}, {"measurement": "glycan array binding signal (z-score)", "setting": "[11]", "result": -0.166}, {"measurement": "glycan array binding signal (z-score)", "setting": "[12]", "result": -0.093}, {"measurement": "glycan array binding signal (z-score)", "setting": "[13]", "result": 11.7}, {"measurement": "glycan array binding signal (z-score)", "setting": "[14]", "result": 6.25}, {"measurement": "glycan array binding signal (z-score)", "setting": "[15]", "result": 8.55}, {"measurement": "glycan array binding signal (z-score)", "setting": "[16]", "result": 4.36}, {"measurement": "glycan array binding signal (z-score)", "setting": "[17]", "result": 4.98}, {"measurement": "glycan array binding signal (z-score)", "setting": "[18]", "result": 5.11}, {"measurement": "glycan array binding signal (z-score)", "setting": "[19]", "result": 8.35}, {"measurement": "glycan array binding signal (z-score)", "setting": "[20]", "result": 6.21}, {"measurement": "glycan array binding signal (z-score)", "setting": "[21]", "result": 5.45}, {"measurement": "glycan array binding signal (z-score)", "setting": "[22]", "result": 6.55}, {"measurement": "glycan array binding signal (z-score)", "setting": "[23]", "result": -0.141}, {"measurement": "glycan array binding signal (z-score)", "setting": "[24]", "result": 6.71}, {"measurement": "glycan array binding signal (z-score)", "setting": "[25]", "result": -0.176}, {"measurement": "glycan array binding signal (z-score)", "setting": "[26]", "result": -0.18}, {"measurement": "glycan array binding signal (z-score)", "setting": "[27]", "result": -0.172}, {"measurement": "glycan array binding signal (z-score)", "setting": "[28]", "result": -0.179}, {"measurement": "glycan array binding signal (z-score)", "setting": "[29]", "result": -0.173}, {"measurement": "glycan array binding signal (z-score)", "setting": "[30]", "result": -0.166}]}, {"binder": "Gal 10 (Homo sapiens), Q05315 (protein) MSLLPVPYTEAASLSTGSTVTIKGRPLVCFLNEPYLQVDFHTEMKEESDIVFHFQVCFGRRVVMNSREYGAWKQQVESKNMPFQDGQEFELSISVLPDKYQVMVNGQSSYTFDHRIKPEAVKMVQVWRDISLTKFNVSYLKR", "values": [{"measurement": "glycan array binding signal (z-score)", "setting": "[31]", "result": -0.495}]}]}
